Among the test systems are NCI-H23 lung; NCI-H226 lung; NCI-H322M lung; HOP-62 NSCLC; NCI-H460 lung; HOP-92 NSCLC; NCI-H522 lung; A549/ATCC NSCLC; 786-0 renal; COLO 205 colon.
Holding throughout (assay): NCI-60 one-dose screen, 48 h (100 = growth as untreated, 0 = no growth, -100 = all killed)
What all share (conditions): 10 µM unless noted

Compounds without any hit were thinned out: in the full panel of roughly 83,000, 20% have a hit.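 Single-concentration screen, 48 h exposure, 96-well plates. Endpoint: percent growth. Below 10 = active.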 Unmarked numbers belong to inactive results. Active and inactive are the calls of the source.

Turning to `Cc1cc(Cl)nc(N(CCNc2ccnc3cc(Cl)ccc23)Cc2ccccn2)n1`, the growth is 56.2% in the assay with NCI-H23 lung; 79.5% in the assay with NCI-H226 lung; 63.6% in the assay with NCI-H322M lung; 72.5% with HOP-62 NSCLC; 50.9% in the assay on NCI-H460 lung; 38% with HOP-92 NSCLC. Besides, the growth in the assay on NCI-H522 lung is 54.1%; with A549/ATCC NSCLC, 63.3%; with 786-0 renal, 38.7%; with COLO 205 colon it was 57.5%.
Consider `COc1cc(/C=N/O)nc(-c2ccccn2)c1`, for which the growth was 19.9% with NCI-H23 lung; 11.7% with NCI-H226 lung; 23.9% with NCI-H322M lung; 23.9% in the assay with HOP-62 NSCLC; 5.13% (active) in the assay on NCI-H460 lung; 54.4% in the assay on HOP-92 NSCLC. For the same compound, the growth was 7.77% (active) in the assay on NCI-H522 lung, 14.8% in the assay on A549/ATCC NSCLC, 17.5% in the assay with 786-0 renal and 10.7% in the assay with COLO 205 colon.
On to `CN1CCN(c2ccc(NC3=C(Cl)C(=O)c4ncccc4C3=O)cc2C(F)(F)F)CC1`, for which the growth is 58.7% in the assay on NCI-H23 lung; 102% in the assay on NCI-H226 lung; 98% in the assay on NCI-H322M lung; 114% in the assay with HOP-62 NSCLC; 101% with NCI-H460 lung; -76.4% (active) in the assay on HOP-92 NSCLC. Besides, the growth is -49.8% (active) in the assay with NCI-H522 lung, 104% with A549/ATCC NSCLC, 82.6% in the assay on 786-0 renal and -16.7% (active) with COLO 205 colon.
Consider `CC1=C(C(=O)/C=C/c2c[nH]c3ccccc23)C(c2ccccc2)NC(=S)N1` (stereo not given), for which the growth with NCI-H23 lung is 94.5%; in the assay with NCI-H226 lung, 80.4%; with NCI-H322M lung, 101%; with HOP-62 NSCLC, 97.9%; in the assay with NCI-H460 lung, 99.6%; in the assay with HOP-92 NSCLC, 90.1%. Besides, the growth in the assay with NCI-H522 lung was 89%; with A549/ATCC NSCLC, 106%; in the assay with 786-0 renal it was 102%; with COLO 205 colon it was 121%.
Take `COc1cc2nc(-c3ccc(C(F)(F)F)cc3)cc(OCCN3CCCCC3)c2cc1OC`: the growth in the assay on NCI-H23 lung is 84.7%; in the assay with NCI-H226 lung it was 73.2%; in the assay on NCI-H322M lung, 73.1%; with HOP-62 NSCLC it was 69.7%; in the assay with NCI-H460 lung it was 46.3%; in the assay with HOP-92 NSCLC, 68.2%. The growth with NCI-H522 lung is 91.2%; with A549/ATCC NSCLC, 81%; in the assay on 786-0 renal it was 78.7%; with COLO 205 colon, 27.4%.
Consider `C[C@H]1[C@H]2[C@H]3CC[C@@H]4[C@@]5(C)CC[C@H](O)C(C)(C)[C@@H]5CC[C@@]4(C)[C@]3(C)CC[C@]23CO[C@]1(C)[C@@H](C(=O)/C=C\c1ccco1)C3`, for which the growth in the assay with NCI-H23 lung is 98.5%; in the assay on NCI-H226 lung, 99.7%; in the assay with NCI-H322M lung, 88.3%; with HOP-62 NSCLC it was 104%; in the assay with NCI-H460 lung it was 109%; in the assay on HOP-92 NSCLC it was 65.4%. Moreover, the growth was 87.8% in the assay on NCI-H522 lung, 104% in the assay with A549/ATCC NSCLC, 104% in the assay with 786-0 renal and -2.3% (active) with COLO 205 colon.
`O=C(/C=C/c1c(-c2ccc(Cl)cc2)nn(-c2ccccc2)c1C(F)(F)F)c1ccc(Cl)cc1`: the growth in the assay with NCI-H23 lung is 80.8%; in the assay with NCI-H226 lung, 101%; in the assay with NCI-H322M lung, 93.3%; in the assay on HOP-62 NSCLC, 90.9%; in the assay on NCI-H460 lung, 82.3%; in the assay with HOP-92 NSCLC, 65.1%. Moreover, the growth was 78.9% with NCI-H522 lung, 81.3% in the assay on A549/ATCC NSCLC, 95.9% with 786-0 renal and 110% in the assay with COLO 205 colon.
With `O=C(O)c1ccc2c(c1)C(=O)N(Cc1ccccc1)C2=O`, the growth in the assay on NCI-H23 lung is 98.5%; with NCI-H226 lung, 92.7%; in the assay with NCI-H322M lung, 96%; in the assay on HOP-62 NSCLC, 95.8%; in the assay with NCI-H460 lung it was 102%; in the assay on HOP-92 NSCLC, 86.2%. Besides, the growth in the assay on NCI-H522 lung is 91.4%; in the assay with A549/ATCC NSCLC, 101%; in the assay on 786-0 renal it was 95.5%; in the assay with COLO 205 colon it was 107%.
Take `CCOC(=O)Oc1c(OC)cc(C(=O)c2ccc(OC)c(O)c2OC)cc1OC`: the growth in the assay on NCI-H23 lung is 37.8%; with NCI-H226 lung, 54.9%; in the assay on NCI-H322M lung it was 46.1%; with HOP-62 NSCLC, 24%; with NCI-H460 lung, 8.66% (active); in the assay with HOP-92 NSCLC, 48.3%. Also, the growth with NCI-H522 lung was 24%; in the assay with A549/ATCC NSCLC, 25.7%; in the assay with 786-0 renal, 21.2%; in the assay with COLO 205 colon, 89.6%.
Take `O=C(NNc1nc2c(F)cccc2n2cccc12)c1cnccn1`: the growth is 24.8% with NCI-H23 lung; 31.7% with NCI-H226 lung; 25.5% in the assay with NCI-H322M lung; 30.2% in the assay with HOP-62 NSCLC; 11.6% with NCI-H460 lung; 67.4% in the assay on HOP-92 NSCLC. Further, the growth was 2.24% (active) in the assay with NCI-H522 lung, 15.7% in the assay on A549/ATCC NSCLC, 27.4% in the assay with 786-0 renal and -4% (active) in the assay with COLO 205 colon.
In the case of `O=c1ccc(-c2nc(N3CCOCC3)c3ccccc3n2)c[nH]1`, the growth with NCI-H23 lung is 93.9%; with NCI-H226 lung it was 91.7%; in the assay with NCI-H322M lung it was 92.3%; with HOP-62 NSCLC it was 99.6%; in the assay with NCI-H460 lung, 103%; in the assay on HOP-92 NSCLC, 103%. Also, the growth in the assay with NCI-H522 lung was 98.9%; in the assay on A549/ATCC NSCLC, 97%; in the assay on 786-0 renal it was 97.1%; in the assay with COLO 205 colon it was 106%.
Regarding `O=S(=O)(NCCCNc1nccc(-c2c(-c3cccc(F)c3)nc3sccn23)n1)c1cccc2ccccc12`, the growth with NCI-H23 lung is 66.2%; in the assay on NCI-H226 lung, 36.8%; in the assay on NCI-H322M lung it was 81.6%; with HOP-62 NSCLC, 80.7%; with NCI-H460 lung it was 19.8%; in the assay on HOP-92 NSCLC it was 94.6%. Also, the growth with NCI-H522 lung is 56.3%; with A549/ATCC NSCLC, 45.6%; in the assay with 786-0 renal it was 52.9%; with COLO 205 colon it was 21.5%.
`CC(C)(C)c1cc(C=O)cc(C(C)(C)C)c1O`: the growth in the assay with NCI-H23 lung is 112%; with NCI-H226 lung, 97.8%; in the assay with NCI-H322M lung, 101%; in the assay on HOP-62 NSCLC, 106%; with NCI-H460 lung, 111%; with HOP-92 NSCLC, 79.5%. Besides, the growth with NCI-H522 lung is 90.7%; in the assay on A549/ATCC NSCLC, 101%; in the assay with 786-0 renal it was 107%; in the assay with COLO 205 colon it was 100%.
Consider `CCCCCN1C=C/C(=C\C(=O)N(C)c2ccccc2Br)c2ccccc21`, for which the growth is 77.8% in the assay on NCI-H23 lung; 89.8% in the assay on NCI-H226 lung; 108% in the assay with NCI-H322M lung; 95.3% in the assay on HOP-62 NSCLC; 101% in the assay with NCI-H460 lung; 94.7% with HOP-92 NSCLC. In addition, the growth is 78.2% in the assay on NCI-H522 lung, 90.9% in the assay with A549/ATCC NSCLC, 94.1% in the assay on 786-0 renal and 105% in the assay with COLO 205 colon.
As to `CNCCOc1nc2c3cnccc3cc(-c3cc(OC)c(OC)c(OC)c3)c2c2ccncc12`, the growth in the assay with NCI-H23 lung was -49.1% (active); with NCI-H226 lung it was -42.5% (active); in the assay on NCI-H322M lung it was -4.74% (active); in the assay with HOP-62 NSCLC, -39% (active); in the assay with NCI-H460 lung, -46.8% (active); with HOP-92 NSCLC, -20.8% (active). Besides, the growth was -62.7% (active) in the assay on NCI-H522 lung, -8.59% (active) in the assay with A549/ATCC NSCLC, -96.7% (active) in the assay with 786-0 renal and -61.2% (active) in the assay with COLO 205 colon.
For `CCc1ccc(CNc2ccc(N3CCOCC3)c(C(=O)O)c2)cc1`, the growth was 95.2% in the assay with NCI-H23 lung; 109% in the assay with NCI-H226 lung; 102% in the assay on NCI-H322M lung; 90.2% in the assay with HOP-62 NSCLC; 130% in the assay on NCI-H460 lung; 105% in the assay on HOP-92 NSCLC. The growth is 83.3% in the assay with NCI-H522 lung, 99% with A549/ATCC NSCLC, 98.9% with 786-0 renal and 101% in the assay on COLO 205 colon.

The values above are taken from PubChem BioAssay (NCI).
